Measurements: PubChem BioAssay AID602314 (ICCB-Longwood Screening Facility, Harvard Medical School, 2012)
“And” between values parts separate entries of the source, which are not always exact repeats. Equal entries are not always repeated. Hit rate of the full screen: of about 84,000 compounds, about 110 (0.13%) were called active. No stated cut-off is given here; in the data, active means inhibition above about 30% (passing the limit was not always enough); inactive means the rest. Shown is part of a subset that was picked to be rich in actives. Some compounds were tested as several samples or in several runs, with calls that do not always agree.

Tested on: MgrA (MarR family transcriptional regulator), Staphylococcus aureus Newman
Experiment: S. aureus MgrA activity modulators, primary screen, biochemical, S. aureus Newman, fluorescence polarization (AID 602314);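 further: 0% = protein plus DNA without compound and 100% = DNA alone without protein; higher means less MgrA bound to DNA so lower polarization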
Settings: MgrA-DNA binding, stronger effect = higher value, concentration not given here

**Q.** With `CC(C)(C)C/C(=N/O)c1ccccc1` as the compound, how does the inhibition read?
**A.** 0.2% (inactive)

**Q.** `CCSc1nnc2c(n1)OC(c1cccc(OC)c1)Nc1ccccc1-2` (configuration not stated) was tested. Which inhibition did it give?
**A.** -1.3% (inactive)

**Q.** For `CCOCCOC(=O)C1=C(C)NC2=C(C(=O)CC(c3ccccc3)C2)C1c1cc2c(cc1Br)OCO2` (configuration not stated), which inhibition is on record?
**A.** -2.9% (inactive)

**Q.** With `O=S(=O)(c1ccc(Cl)cc1)N1CCCN(Cc2ccc(Cl)cc2Cl)CC1` as the compound, how does the inhibition read?
**A.** 1% (inactive)

**Q.** With `O=C(CC1CCCCC1)NCc1ccco1` as the compound, how does the inhibition read?
**A.** 1.25% (inactive)

**Q.** Which inhibition does the source give for `COCCn1c(N)cc(=O)[nH]c1=S` here?
**A.** 0.65% (inactive)

**Q.** Which inhibition does the source give for `COc1ccccc1C=NC12CN3CN(CN(C3)C1)C2` here?
**A.** 2.95% (inactive)

**Q.** With `O=C(Nc1ccccc1C(=O)N1CCCC1)Oc1ccccc1` as the compound, how does the inhibition read?
**A.** -0.95% (inactive)

**Q.** `O=C(c1cnn2c(C(F)F)cc(-c3ccccc3)nc12)N1CCCC1` was tested. Which inhibition did it give?
**A.** -0.35% (inactive)

**Q.** Which inhibition does the source give for `Cn1cnnc1SCc1ccc(Cl)cc1` here?
**A.** -1.45% (inactive)

**Q.** How did the inhibition turn out when `CCN(CC)C(=O)Cc1cc(OC)c(OC)cc1Br` was run?
**A.** 3.35% (inactive)

**Q.** Which inhibition does the source give for `Cn1c(-c2ccccc2)c[n+]2c1CCCCC2` here?
**A.** -2.6% (inactive)

**Q.** `COc1ccc(CCN(Cc2cc3cc4c(cc3[nH]c2=O)OCO4)C(=O)c2ccncc2)cc1OC` was tested. Which inhibition did it give?
**A.** 2.6% (inactive)

**Q.** How did the inhibition turn out when `CCCCOc1ccc(C2=N/C(=C\c3cc(OC)c(OC)cc3OC)C(=O)O2)cc1` was run?
**A.** -1.1% (inactive)

**Q.** How did the inhibition turn out when `OC1(C(F)(F)F)CC(c2ccccc2)=NN1c1cccc2cccnc12` (configuration not stated) was run?
**A.** -1.3% (inactive)

**Q.** For `CCN(C(=O)c1cccs1)c1cccc2ccccc12`, which inhibition is on record?
**A.** -1.8% (inactive)

**Q.** For `Cc1ccccc1Cn1nnc(-c2ccncc2)n1`, which inhibition is on record?
**A.** -3.5% (inactive)

**Q.** `C=CCn1cnc2c(c1=O)c1nc3ccccc3nc1n2-c1cccc(Br)c1` was tested. Which inhibition did it give?
**A.** 2.4% (inactive)

**Q.** `O=C(O)c1ccc(Cl)cc1N=Cc1nc(-c2ccc(Br)cc2)oc1O` was tested. Which inhibition did it give?
**A.** -0.9% (inactive)

**Q.** With `COc1ccc(C)c2c1CCCC2=O` as the compound, how does the inhibition read?
**A.** -1.4% (inactive)

**Q.** How did the inhibition turn out when `Oc1[nH]c2ccccc2c1C=NCCC1=CCCCC1` was run?
**A.** 5.65% (inactive)

**Q.** For `CC(=O)Oc1ccc(C2NC(C(=O)O)CS2)cc1` (configuration not stated), which inhibition is on record?
**A.** -3.3% (inactive)

**Q.** For `CC1CN(S(=O)(=O)c2ccc3c4c(cccc24)C(=O)N3)CC(C)O1` (configuration not stated), which inhibition is on record?
**A.** 0.25% (inactive)

**Q.** How did the inhibition turn out when `Cc1cccc(OCC(=O)N2CCc3ccccc32)c1` was run?
**A.** 0.6% (inactive)

**Q.** With `NC(=S)C1(c2ccc(Cl)cc2Cl)CC1` as the compound, how does the inhibition read?
**A.** -0.5% (inactive)

**Q.** With `Cc1c(CN2CCCCC2)c(O)n(CCO)c(=O)c1C#N` as the compound, how does the inhibition read?
**A.** -3.25% (inactive)

**Q.** With `CCn1cc(S(=O)(=O)Nc2cc(C)on2)cn1` as the compound, how does the inhibition read?
**A.** -2.15% (inactive)

**Q.** With `Cc1ccc(-c2nn(CCC(=O)NCCN3CCOCC3)c(=O)c3ccccc23)cc1` as the compound, how does the inhibition read?
**A.** 0.2% (inactive)

**Q.** How did the inhibition turn out when `CSc1ncc(Br)c(C(=O)O)n1` was run?
**A.** -4.9% (inactive)

**Q.** `CSc1noc(-c2ccc(C(C)(C)C)cc2)c1C#N` was tested. Which inhibition did it give?
**A.** 4.25% (inactive)

**Q.** How did the inhibition turn out when `Nc1ccccc1C(=O)Nc1ccc(Cl)cc1` was run?
**A.** -1.3% (inactive)

**Q.** With `O=C(NC1CC1)C1C2C=CC3(O2)C1C(=O)N(C1CC1)C3C(=O)NC1CCCCC1` (configuration not stated) as the compound, how does the inhibition read?
**A.** 0.25% (inactive)

**Q.** How did the inhibition turn out when `CC[N+](C)(CC)CCC[n+]1c(-c2ccccc2)c2cc(N)ccc2c2ccc(N)cc21` was run?
**A.** 104% (active) and 0.85% (inactive)

**Q.** How did the inhibition turn out when `O=C(CN1CCN(c2cccc(Cl)c2)CC1)c1ccc(Cl)cc1` was run?
**A.** 6.3% (inactive)

**Q.** Which inhibition does the source give for `CCOc1ccc(NC(=O)c2cc(-c3ccc(OC)c(OC)c3)nc3ccccc23)c([N+](=O)[O-])c1` here?
**A.** -1.4% (inactive)

**Q.** `O=C1C(Nc2ccc(O)cc2)=C(n2nnc3ccccc32)C(=O)c2ccccc21` was tested. Which inhibition did it give?
**A.** -0.3% (inactive)

**Q.** Which inhibition does the source give for `CCOC(=O)c1cccn1-c1ncc(C(F)(F)F)cc1Cl` here?
**A.** -1.2% (inactive)

**Q.** With `N#CC(=C1C(=O)c2ccccc2C1=O)c1nc2ccccc2[nH]1` as the compound, how does the inhibition read?
**A.** 59.7% (active)

**Q.** Which inhibition does the source give for `N#CCc1ccc(OCc2ccc(Cl)c(Cl)c2)cc1` here?
**A.** -1.9% (inactive)

**Q.** Which inhibition does the source give for `CSc1n[nH]c(-c2ccc(Cl)cc2)c1C#N` here?
**A.** -2.1% (inactive)

**Q.** How did the inhibition turn out when `COc1ccc(-c2ccc(/C=c3\sc4nc5cc(C)c(C)cc5n4c3=O)o2)c([N+](=O)[O-])c1` was run?
**A.** 0.8% (inactive)

**Q.** How did the inhibition turn out when `CC(C)c1ccc(NC(=O)CN2N=C(c3ccc(Cl)cc3)CCC2=O)cc1` was run?
**A.** 0.65% (inactive)

**Q.** How did the inhibition turn out when `N=Cc1c(O)n(-c2ccccc2)c2ccccc12` was run?
**A.** 4.8% (inactive)

**Q.** How did the inhibition turn out when `COc1cccc2c1NC(c1cccc(Cl)c1Cl)C1CC=CC21` (configuration not stated) was run?
**A.** -1.1% (inactive)

**Q.** With `CCc1cccc(CC)c1N1C(=O)CC(Sc2ccccc2N)C1=O` (configuration not stated) as the compound, how does the inhibition read?
**A.** 1.1% (inactive)

**Q.** How did the inhibition turn out when `O=c1[nH]c(O)c(C=NCCCn2ccnc2)c(=O)[nH]1` was run?
**A.** 5.6% (inactive)

**Q.** How did the inhibition turn out when `COC(=O)c1cccnc1NC(=S)NC(C)C` was run?
**A.** 3.15% (inactive)

**Q.** Which inhibition does the source give for `c1ccc2c(c1)CCN2c1nc2ccccc2n2cnnc12` here?
**A.** 0.25% (inactive)

**Q.** Which inhibition does the source give for `COc1ccc2nc(SCC(=O)c3ccc(Cl)c(Cl)c3)[nH]c2c1` here?
**A.** -2.6% (inactive)

**Q.** `CCOc1cc2c(cc1/C=C(\C#N)c1ccc(C(F)(F)F)cc1)OCO2` was tested. Which inhibition did it give?
**A.** 1.15% (inactive)

**Q.** With `Cc1ccc2sc(-c3ccc(NC(=O)C(C)C)cc3)nc2c1` as the compound, how does the inhibition read?
**A.** -2.5% (inactive)

**Q.** `CCOC(=O)c1sc(NC(C)=O)c(C#N)c1C` was tested. Which inhibition did it give?
**A.** -2.1% (inactive)
